Eight molecules from PubChem BioAssay (NCATS) can be followed below.

Test [1] has as its target Lysosomal acid glucosylceramidase (Homo sapiens) (UniProt P04062). As to the kind of experiment: Glucocerebrosidase-p2 (AID 348; in the data active = potency below about 10 µM; note: potency is the fitted concentration of half-maximal effect). The settings on record: purified GBA, blue fluorogenic substrate, 40 min. An outline of the steps:
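Normal human glucocerebrosidase (0.2 nM) with blue fluorogenic substrate (80 uM final) in citrate/phosphate pH 5.9 with 10mM sodium taurocholate, 0.01% tween-20; 40 min RT, NaOH/glycine stop; fluorescence Ex 365/Em 440; AC50 from a titration from 0.6 nM upwards.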

Test [2] in a line: AP1 Signaling Pathway (AID 357). Note: % is set by controls: 0 for no effect and ±100 for the full control effect. The conditions noted are these: ME-180 AP-1-bla reporter, EGF-induced, beta-lactamase ratio, 5 h; at 7.69 µM (top of the series) unless noted. The method in brief:
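ME-180 cells with beta-lactamase reporter under AP-1 response element, stimulated with EC50 EGF; compounds tested in titration series, 5 h at 37 °C. CCF4 substrate added 2.5 h at room temperature; 460/530 nm emission ratio gave %activity and AC50.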

The target in test [3] is Cytochrome P450 1A2 (Homo sapiens) (UniProt P05177). As to the kind of experiment: p450-cyp1a2 (AID 410; calls by dose curve; note: potency is the fitted concentration of half-maximal effect;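 for activity change, negative = inhibition: -100% = full effect of reference inhibitor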). The settings on record: recombinant CYP1A2, luciferin-ME demethylation, luminescence; series mostly up to 11.4 µM. An outline of the steps: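 Read-out is luminescence from luciferin produced by CYP1A2 demethylation of Luciferin-ME (100uM, at Km). Detection reagent stopped the 60 min NADPH-dependent reaction; signals were normalized to 57 uM furafylline.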

Test [4] can be described thus: NFAT Signaling Pathway (AID 444).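 Note: carbachol stimulus at about its EC50 of 1 µM final; % is set by controls: 0 for no effect and ±100 for the full control effect.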 The conditions noted are these: Jurkat NFAT-bla M1, carbachol, beta-lactamase ratio, 5 h; at 7.69 µM (top of the series) unless noted. An outline of the steps:
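Jurkat cells with NFAT-driven β-lactamase reporter and co-expressed M1 receptor, stimulated with carbachol (final 1 uM, ~EC50), compound titration, 5 h at 37 °C. CCF4 loaded 1 h at RT; 460/530 nm ratio gave %activity and AC50.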

Test [5] is described as follows: Stat Signaling Pathway (AID 446).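 Note: ME-180 cervical cancer cells given 40 pM IL-6 alongside compound; SIE-controlled beta-lactamase reporter measured as 460/530 nm FRET emission ratio; % is set by controls: 0 for no effect and ±100 for the full control effect.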 The conditions noted are these: ME-180 SIE beta-lactamase reporter, IL-6 stimulated, 5 h; at 7.69 µM (top of the series) unless noted. The method in brief:
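Compound effects on IL-6-induced STAT reporter activity were measured in ME-180 cells. After overnight culture, cells were co-treated with 40 pM IL-6 for 5 hrs before beta-lactamase substrate loading at room temperature.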

The target in test [6] is Glucocorticoid receptor (Homo sapiens) (UniProt P04150). As to the kind of experiment: GR-EFC Redistribution (AID 451; calls by dose curve; note: potency is the fitted concentration of half-maximal effect). The conditions noted are these: CHO-K1 GR-EFC translocation, beta-gal luminescence, 2 h. The method in brief: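 CHO-K1 cells expressing nuclear EA and GR-ED fragments of b-gal; compounds titrated up to 46 uM final, 2 h at 37 C. GR nuclear translocation read as complemented b-gal luminescence after 1 h RT detection.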

For test [7], the target named is Mitogen-activated protein kinase 10 (Mus musculus) (UniProt Q61831). As to the kind of experiment: JNK3 AlphaScreen Assay (AID 530).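 Note: kinase came from lysate of stimulated human HepG2 cells; signal reports phosphorylation of biotinylated GST-cJun 1-79 at Ser73 with 10 µM ATP; % is set by controls: 0 for no effect and ±100 for the full control effect.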 The settings on record: JNK3 lysate, c-Jun phosphorylation; series mostly up to 57.1 µM. The method in brief: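 HepG2 lysate (IL-1b/TNFa pre-activated) + biotin-GST-cJun 1-79 + anti-pSer73 cJun; cpd titration, 15 min RT; ATP 10 uM start; Tris pH 7.6, MgCl2, DTT, vanadate; beads in EDTA buffer; AlphaScreen.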

Test [8] deals with 3',5'-cyclic-AMP phosphodiesterase 4B (Homo sapiens) (UniProt Q07343). Description: qHTS Assay for Inhibitors of PDE-IV (AID 607; active = well fitted activation curve with a large enough effect in the main read-out, with a control signal flat, not every such curve was filed as active; note: % of control where 0% means no effect). The conditions noted are these: HEK293 ACTOne CNG channel cells, membrane potential fluorescence; series mostly up to 22.9 µM. An outline of the steps:
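ACTOne HEK293 cells carry a modified cAMP-gated CNG channel and express endogenous PDE4; plated 1000 cells/well, compounds up to 22.9 uM final. Membrane-potential dye fluorescence (ex 535/em 590) was read; parental cells received 10 uM forskolin + 100 uM RO 20-1724.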
(Quantitative high-throughput screening tests each substance at several concentrations.)

The target in test [9] is Glucocorticoid receptor (Homo sapiens) (UniProt P04150). Description: GR-GFP Redistribution (AID 450;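 active = compounds whose dose series gives a full or clear partial fitted curve of increased nuclear translocation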; note: potency is the fitted concentration of half-maximal effect). The conditions noted are these: U2OS GR-GFP nuclear translocation, laser cytometry, 2 h.
The nature of test [10]: qHTS Assay for Identification of Small Molecule Agonists for Hypoxia Response Element Signaling Pathway (AID 914; active = well fitted activation curve with a large enough effect in the signal ratio, with a control signal flat, not every such curve was filed as active; the % refers to the signal ratio; note: % of control where 0% means no effect). The conditions noted are these: ME-180 (cervical carcinoma) HRE-bla reporter, beta-lactamase ratio, CoCl2, 17 h; stronger effect = higher value. The method in brief:
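In Opti-MEM containing 0.5% dialyzed FBS and 10 mM HEPES, ME-180 HRE-bla cells received a compound titration and EC50 CoCl2. They were incubated 17 hours, then CCF4-loaded 2.5 hours at room temperature before ratio reading.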

For test [11], the target named is Tyrosyl-DNA phosphodiesterase 1 (Homo sapiens) (UniProt Q9NUW8). Description: Confirmation Assay for Inhibitors of Tyrosyl-DNA Phosphodiesterase (TDP1) (AID 489007; active = well fitted curve in the direction sought with a large enough effect; an effect the other way counts as inactive or inconclusive; note: potency is the fitted concentration of half-maximal effect; nearly all actives have a fitted effect of over 40% in size). The settings on record: recombinant human TDP1 enzymatic activity, dose-response. An outline of the steps:
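Loss of AlphaScreen signal reports Tdp1 cleavage of a dual-labelled DNA substrate. Conditions: 1 nM E. coli-derived enzyme, 15 nM substrate, 15 min compound preincubation, 5 min reaction, 10 min bead incubation, all at room temperature.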

The target in test [12] is Luciferin 4-monooxygenase (Photinus pyralis) (UniProt P08659). As to the kind of experiment: Biochemical firefly luciferase enzyme assay for NPC (AID 624030; active = well fitted curve in the direction sought with a large enough effect; an effect the other way counts as inactive or inconclusive;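 note: purified P. pyralis luciferase at 10 nM with luciferin and ATP substrate; 0% = DMSO and -100% = full luciferase inhibition by PTC124 control; nearly all actives have a fitted effect of over 70% in size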). The settings on record: purified P. pyralis luciferase, luminescence, 5 min; series mostly up to 58.6 µM. The method in brief: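 Purified P. pyralis luciferase at 10 nM in 50 mM Tris Acetate (final), luminescence read within 5 minutes of enzyme addition to compounds. Activity normalised to PTC124 versus DMSO; concentration-response curves classed by r2, magnitude and activity.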

Test [13] deals with Cytochrome P450 3A4 (Homo sapiens) (UniProt P08684). As to the kind of experiment: qHTS Assay for Inhibitors and Substrates of Cytochrome P450 3A4 (AID 884; active = well fitted curve in the direction sought with a large enough effect; an effect the other way counts as inactive or inconclusive; note: potency is the fitted concentration of half-maximal effect; nearly all actives have a fitted effect of over 50% in size). The conditions noted are these: recombinant CYP3A4, Luciferin-PPXE luminescence; series mostly up to 57.1 µM. The method in brief: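 Luminescent readout of luciferin produced by CYP3A4 (20 nM) dealkylation of Luciferin-PPXE, 25 uM (its KM). NADPH-driven reaction ran 60 min at RT after 10 min compound preincubation; data scaled to 57 uM ketoconazole as 100% inhibition.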

The target is the same in test [14]. Description: qHTS Assay for Activators of Cytochrome P450 3A4 (AID 885; active = well fitted curve in the direction sought with a large enough effect; an effect the other way counts as inactive or inconclusive; note: nearly all actives have a fitted effect of over 65% in size). The conditions noted are these: recombinant CYP3A4, Luciferin-PPXE luminescence, 60 min; series mostly up to 57.1 µM. An outline of the steps:
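CYP3A4 activity: Luciferin-PPXE O-dealkylation, 25uM substrate, 200mM KPO4, RT throughout. Read-out is luciferase luminescence; higher values reflect activation.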

For test [15], the target named is Cytochrome P450 2C19 (Homo sapiens) (UniProt P33261). As to the kind of experiment: qHTS Assay for Inhibitors and Substrates of Cytochrome P450 2C19 (AID 899; active = well fitted curve in the direction sought with a large enough effect; an effect the other way counts as inactive or inconclusive; note: % is set by controls: 0 for no effect and ±100 for the full control effect; nearly all actives have a fitted effect of over 60% in size). The settings on record: recombinant CYP2C19, luciferin-H EGE luminescence; series mostly up to 11.4 µM. The method in brief:
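Luminescent read-out of luciferin formed from Luciferin-H EGE (10uM, equal to KM). Enzyme 5nM in 50mM KPO4; compound added, 10 min at 37C, then NADPH regenerating system for 60 min at 37C. Full inhibition defined by 57uM ketoconazole.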

Values without a mark were called inactive. Results filed as inconclusive are left out. Active and inactive are the calls of the source. Unless noted, calls come from the whole dose curve; as a rule, active = well fitted curve in either direction with a large enough effect (not every such curve was filed as active); inconclusive = small, poorly fitted or top-dose-only effect, or another doubt; inactive = flat fitted curve, though single readings scatter.

Sequence of 3',5'-cyclic-AMP phosphodiesterase 4B (Homo sapiens) (Q07343 whole entry, looked up): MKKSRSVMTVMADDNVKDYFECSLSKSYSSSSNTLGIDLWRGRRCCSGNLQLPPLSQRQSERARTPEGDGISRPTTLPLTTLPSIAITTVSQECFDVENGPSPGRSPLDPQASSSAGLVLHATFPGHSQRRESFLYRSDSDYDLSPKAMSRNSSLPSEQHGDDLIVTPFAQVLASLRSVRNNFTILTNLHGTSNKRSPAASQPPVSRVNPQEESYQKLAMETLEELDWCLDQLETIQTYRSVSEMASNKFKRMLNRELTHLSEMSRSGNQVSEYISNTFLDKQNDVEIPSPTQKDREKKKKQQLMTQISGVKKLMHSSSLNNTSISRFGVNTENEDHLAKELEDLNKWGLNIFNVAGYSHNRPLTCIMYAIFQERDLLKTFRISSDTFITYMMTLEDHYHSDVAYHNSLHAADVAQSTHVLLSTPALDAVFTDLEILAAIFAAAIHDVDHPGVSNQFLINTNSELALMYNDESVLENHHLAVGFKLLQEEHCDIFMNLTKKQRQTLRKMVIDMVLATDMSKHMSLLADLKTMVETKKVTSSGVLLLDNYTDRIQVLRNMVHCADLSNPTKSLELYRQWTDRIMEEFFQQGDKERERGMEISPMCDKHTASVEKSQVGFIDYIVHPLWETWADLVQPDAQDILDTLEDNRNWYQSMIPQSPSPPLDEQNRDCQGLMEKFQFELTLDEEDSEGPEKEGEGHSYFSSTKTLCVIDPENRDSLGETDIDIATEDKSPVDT
Sequence of Cytochrome P450 1A2 (Homo sapiens) (P05177 whole entry, looked up): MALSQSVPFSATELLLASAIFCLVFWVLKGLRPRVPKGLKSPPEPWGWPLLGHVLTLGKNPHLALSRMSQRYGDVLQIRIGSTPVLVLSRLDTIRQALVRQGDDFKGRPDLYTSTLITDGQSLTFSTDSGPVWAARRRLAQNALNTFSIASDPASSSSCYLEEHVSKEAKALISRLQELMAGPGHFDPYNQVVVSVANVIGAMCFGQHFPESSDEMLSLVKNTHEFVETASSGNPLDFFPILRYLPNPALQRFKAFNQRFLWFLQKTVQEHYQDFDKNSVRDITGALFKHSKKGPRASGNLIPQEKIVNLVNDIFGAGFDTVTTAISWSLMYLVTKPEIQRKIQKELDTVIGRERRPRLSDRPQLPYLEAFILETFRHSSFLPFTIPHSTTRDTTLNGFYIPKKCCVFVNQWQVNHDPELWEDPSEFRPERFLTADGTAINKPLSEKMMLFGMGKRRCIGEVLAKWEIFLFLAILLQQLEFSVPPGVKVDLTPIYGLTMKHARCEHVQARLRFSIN
Sequence of Lysosomal acid glucosylceramidase (Homo sapiens) (P04062 whole entry, looked up): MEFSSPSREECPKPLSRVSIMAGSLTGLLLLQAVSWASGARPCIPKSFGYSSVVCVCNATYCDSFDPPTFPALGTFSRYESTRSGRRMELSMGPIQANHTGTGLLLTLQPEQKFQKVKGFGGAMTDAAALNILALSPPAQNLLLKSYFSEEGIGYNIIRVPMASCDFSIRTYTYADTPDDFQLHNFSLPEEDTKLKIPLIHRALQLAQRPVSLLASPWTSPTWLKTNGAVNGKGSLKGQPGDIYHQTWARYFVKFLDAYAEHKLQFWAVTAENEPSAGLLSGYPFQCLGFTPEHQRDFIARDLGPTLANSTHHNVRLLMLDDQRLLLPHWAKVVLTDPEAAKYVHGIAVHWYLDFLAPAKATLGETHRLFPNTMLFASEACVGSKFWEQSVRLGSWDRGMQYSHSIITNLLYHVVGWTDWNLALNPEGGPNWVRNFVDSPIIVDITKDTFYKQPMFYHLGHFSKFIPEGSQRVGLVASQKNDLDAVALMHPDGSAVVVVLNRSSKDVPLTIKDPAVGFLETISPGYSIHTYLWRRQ
Sequence of Glucocorticoid receptor (Homo sapiens) (P04150 whole entry, looked up, the tested form may be a part): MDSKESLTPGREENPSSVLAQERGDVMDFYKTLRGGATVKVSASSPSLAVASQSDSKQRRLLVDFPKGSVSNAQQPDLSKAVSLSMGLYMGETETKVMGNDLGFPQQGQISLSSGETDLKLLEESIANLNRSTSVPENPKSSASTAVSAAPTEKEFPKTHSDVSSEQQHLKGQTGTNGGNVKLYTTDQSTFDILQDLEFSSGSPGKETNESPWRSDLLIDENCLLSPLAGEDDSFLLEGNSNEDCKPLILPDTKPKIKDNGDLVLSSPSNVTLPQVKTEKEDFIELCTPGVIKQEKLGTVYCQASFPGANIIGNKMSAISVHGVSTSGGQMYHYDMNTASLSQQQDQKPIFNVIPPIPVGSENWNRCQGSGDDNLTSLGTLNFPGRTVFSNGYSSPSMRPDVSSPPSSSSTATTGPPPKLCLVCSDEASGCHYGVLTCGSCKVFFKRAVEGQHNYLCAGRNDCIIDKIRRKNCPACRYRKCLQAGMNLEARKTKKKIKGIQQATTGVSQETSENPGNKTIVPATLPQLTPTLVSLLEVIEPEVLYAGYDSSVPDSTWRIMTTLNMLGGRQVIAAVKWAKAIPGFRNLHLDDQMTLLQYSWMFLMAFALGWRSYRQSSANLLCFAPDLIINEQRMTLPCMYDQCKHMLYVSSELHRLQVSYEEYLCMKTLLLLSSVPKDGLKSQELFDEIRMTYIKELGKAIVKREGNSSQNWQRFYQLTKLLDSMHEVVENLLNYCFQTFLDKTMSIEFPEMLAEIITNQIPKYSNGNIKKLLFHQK
Sequence of Cytochrome P450 3A4 (Homo sapiens) (P08684 whole entry, looked up): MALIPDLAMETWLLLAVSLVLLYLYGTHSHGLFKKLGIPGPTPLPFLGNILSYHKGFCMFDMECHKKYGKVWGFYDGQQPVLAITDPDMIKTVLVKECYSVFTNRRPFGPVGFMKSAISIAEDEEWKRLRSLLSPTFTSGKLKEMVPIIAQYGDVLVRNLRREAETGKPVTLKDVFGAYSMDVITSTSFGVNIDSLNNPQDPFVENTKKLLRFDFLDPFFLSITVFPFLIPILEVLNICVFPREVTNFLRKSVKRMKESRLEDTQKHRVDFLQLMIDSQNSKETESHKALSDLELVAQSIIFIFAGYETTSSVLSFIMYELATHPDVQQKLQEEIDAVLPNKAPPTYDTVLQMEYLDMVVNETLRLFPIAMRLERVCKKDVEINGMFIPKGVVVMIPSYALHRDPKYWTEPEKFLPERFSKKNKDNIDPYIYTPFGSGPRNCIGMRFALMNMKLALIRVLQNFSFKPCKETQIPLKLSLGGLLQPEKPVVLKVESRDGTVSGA
Sequence of Cytochrome P450 2C19 (Homo sapiens) (P33261 whole entry, looked up): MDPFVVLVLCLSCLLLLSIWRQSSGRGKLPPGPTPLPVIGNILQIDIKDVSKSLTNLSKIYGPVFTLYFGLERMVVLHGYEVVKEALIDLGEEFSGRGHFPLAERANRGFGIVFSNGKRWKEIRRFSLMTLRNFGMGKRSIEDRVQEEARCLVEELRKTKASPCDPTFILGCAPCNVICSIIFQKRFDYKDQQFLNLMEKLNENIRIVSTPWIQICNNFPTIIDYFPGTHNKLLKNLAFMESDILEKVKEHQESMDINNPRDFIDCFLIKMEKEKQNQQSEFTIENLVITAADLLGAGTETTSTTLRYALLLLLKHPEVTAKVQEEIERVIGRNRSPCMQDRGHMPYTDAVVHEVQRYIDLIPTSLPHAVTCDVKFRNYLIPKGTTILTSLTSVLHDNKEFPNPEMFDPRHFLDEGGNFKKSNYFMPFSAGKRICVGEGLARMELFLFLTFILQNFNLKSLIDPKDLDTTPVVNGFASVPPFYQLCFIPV
Sequence of Luciferin 4-monooxygenase (Photinus pyralis) (P08659 whole entry, looked up): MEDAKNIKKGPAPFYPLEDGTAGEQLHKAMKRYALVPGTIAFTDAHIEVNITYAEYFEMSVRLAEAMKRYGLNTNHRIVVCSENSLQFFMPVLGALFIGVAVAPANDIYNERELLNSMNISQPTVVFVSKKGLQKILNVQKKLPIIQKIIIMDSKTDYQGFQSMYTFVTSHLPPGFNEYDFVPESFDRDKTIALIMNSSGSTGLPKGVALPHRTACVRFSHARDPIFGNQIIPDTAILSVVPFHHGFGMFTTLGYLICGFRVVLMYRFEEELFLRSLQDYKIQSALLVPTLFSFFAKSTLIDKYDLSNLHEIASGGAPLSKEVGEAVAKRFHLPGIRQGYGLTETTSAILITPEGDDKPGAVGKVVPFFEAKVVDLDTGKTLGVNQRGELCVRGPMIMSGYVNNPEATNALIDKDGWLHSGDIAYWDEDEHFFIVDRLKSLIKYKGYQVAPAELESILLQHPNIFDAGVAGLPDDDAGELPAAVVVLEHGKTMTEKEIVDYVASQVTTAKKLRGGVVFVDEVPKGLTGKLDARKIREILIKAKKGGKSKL
Sequence of Tyrosyl-DNA phosphodiesterase 1 (Homo sapiens) (Q9NUW8 whole entry, looked up): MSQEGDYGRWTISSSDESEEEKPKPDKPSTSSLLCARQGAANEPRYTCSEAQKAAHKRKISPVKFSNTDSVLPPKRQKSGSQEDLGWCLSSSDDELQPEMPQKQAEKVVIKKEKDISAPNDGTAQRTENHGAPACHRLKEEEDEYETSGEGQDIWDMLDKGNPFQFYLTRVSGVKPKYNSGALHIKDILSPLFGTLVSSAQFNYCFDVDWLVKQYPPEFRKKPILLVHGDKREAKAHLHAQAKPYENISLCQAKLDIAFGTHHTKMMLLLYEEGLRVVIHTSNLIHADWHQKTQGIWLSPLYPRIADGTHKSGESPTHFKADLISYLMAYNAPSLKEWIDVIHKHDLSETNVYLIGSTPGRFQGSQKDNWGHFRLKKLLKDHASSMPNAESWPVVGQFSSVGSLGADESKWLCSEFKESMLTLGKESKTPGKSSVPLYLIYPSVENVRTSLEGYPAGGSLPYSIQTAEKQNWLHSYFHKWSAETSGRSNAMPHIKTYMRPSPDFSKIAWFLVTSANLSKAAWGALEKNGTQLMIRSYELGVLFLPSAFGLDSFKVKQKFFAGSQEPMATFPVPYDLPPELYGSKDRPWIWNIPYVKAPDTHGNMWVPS

As to `CC1=NN(c2ccc(S(=O)(=O)O)cc2C)C(=[OH+])[C@H]1N=Nc1cc(S(=O)(=O)O)ccc1C(=O)O.O.[Cr]`, the results for the Potency in [1] and in test [6] were > 11.4 µM and > 9.22 µM, respectively. For the same molecule, the activity change, negative = inhibition in test [2] is -5.8%; in [4], 12.1%; in test [7], -0.77% [at 11.4 µM]. Also, the Potency entry in test [3] was “inactive”. Further, in test [5], the activity, negative = inhibition was 7.29%. Also, the molecule was called inactive in [8].

`CCN(CC)CCn1ncc2c(N)ncnc21`: the Potency in [1] is > 11.4 µM. The activity change, negative = inhibition in test [2] is 1.87%; in test [4] it was 0.535%; in test [7] it was -1.5% [at 11.4 µM]. The Potency entry in [3] is “inactive”. Moreover, the activity, negative = inhibition in [5] is -0.447%. Also, the molecule was classed as inactive in test [8].

Take `O=[N+]([O-])c1cc(-c2ccc([As](=O)(O)O)cc2)ccc1[As](=O)(O)O`: the Potency was > 11.4 µM in test [1], > 46 µM in [9], > 9.22 µM in test [6] and 89.1 µM (active) in [11]. For the same molecule, the activity change, negative = inhibition in [2] was 3.12%; in test [3], -10.9% [at 2.29 µM]; in test [7] it was 2.81% [at 11.4 µM]. Also, in test [5], the activity, negative = inhibition is 1.81%. The molecule was called inactive in test [8]. Besides, the activation in [10] is 1.51%.

For `NS(=O)(=O)c1ccc(-c2ccc([As](=O)(O)O)cc2)cc1`, the results for the Potency in test [1] and in test [6] were > 11.4 µM and > 9.22 µM, respectively. Moreover, the activity change, negative = inhibition in test [2] was 0.512%; in [4], 17.3%; in test [7], 2.57% [at 11.4 µM]. Besides, the Potency result in test [3] is “inactive”. Moreover, the activity, negative = inhibition in test [5] was 6.23%. The molecule was called inactive in test [8].

Regarding `COc1cc2c(cc1OC)[C@@]13CCN4C=C5CCO[C@H]6CC(=O)N2[C@@H]1[C@@H]6[C@H]5C[C@H]43`, the Potency in test [1] was > 11.4 µM; in test [3] it was 5.01 µM (active). The activity change, negative = inhibition in [2] was 4.45%; in test [4], 16.4%; in [7] it was 3.62% [at 11.4 µM]. Also, in test [5], the activity, negative = inhibition is 2.38%. In test [8], the result was inactive. The activation in [10] is -4.7%.

With `O=c1[nH]cnc2[nH]cc(CN3CCCCC3)c12`, the Potency in test [1] is > 11.4 µM. For the same molecule, the values for the activity change, negative = inhibition in test [2], in test [4] and in [7] were 2.74%, 3.17% and 0.447% [at 11.4 µM], respectively. The Potency entry in test [3] is “inactive”. The activity, negative = inhibition in test [5] is 0.346%. For the same molecule, the call in [8] and in test [12] was inactive.

Turning to `Nc1ccc(S(=O)(=O)c2ccc(NCN3C(=O)NC(=O)C(=O)C3=O)cc2)cc1`, the Potency was > 11.4 µM in test [1], > 9.22 µM in test [6] and 2 µM (active) in test [13]. Moreover, the activity change, negative = inhibition in test [2] is -11.3%; in [4], 14.2%. Also, the Potency result in test [3] and in [15] was “inactive” each time. The activity, negative = inhibition in [5] is -4.49%. Further, the molecule was called inactive in test [8]. For the same molecule, the activity change, positive = activation in test [14] is -78% [at 11.4 µM].

Turning to `O=C(O)CS(=O)(=O)C(c1ccccc1)c1ccccc1`, the Potency in test [1] was > 11.4 µM. Also, the activity change, negative = inhibition in [2] is -6.22%; in test [3], -15.7% [at 2.29 µM]; in test [4], -2.65%; in [7], 1.62% [at 11.4 µM]. The activity, negative = inhibition in test [5] is 3.8%. Besides, the result in test [8] was inactive. Besides, in test [15], the Potency entry is “inactive”.
